Several values for one entry are separate records, joined by “and”; a condition that tells them apart may be missing. Identical values can stand only once. Records with an inconclusive call do not appear. Activity calls are given as the source filed them. Unless noted, calls follow the shape of the full dose curve.
Key:
[1] = molecular target: Glucocorticoid receptor (Homo sapiens) (UniProt P04150); assay: qHTS assay for small molecule agonists of glucocorticoid receptor signaling (AID 588532; active = well fitted curve in the direction sought with a large enough effect in the signal ratio, with a control signal flat; the % refers to the signal ratio;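 also: 100% = dexamethasone at 0.1 µM and 0% = DMSO only wells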); conditions: HeLa MMTV-bla, beta-lactamase ratio, agonist, 18 h; activation: stronger effect = higher value, percent of dexamethasone control, DMSO zero
Chain of Glucocorticoid receptor (Homo sapiens) (P04150 whole entry, looked up): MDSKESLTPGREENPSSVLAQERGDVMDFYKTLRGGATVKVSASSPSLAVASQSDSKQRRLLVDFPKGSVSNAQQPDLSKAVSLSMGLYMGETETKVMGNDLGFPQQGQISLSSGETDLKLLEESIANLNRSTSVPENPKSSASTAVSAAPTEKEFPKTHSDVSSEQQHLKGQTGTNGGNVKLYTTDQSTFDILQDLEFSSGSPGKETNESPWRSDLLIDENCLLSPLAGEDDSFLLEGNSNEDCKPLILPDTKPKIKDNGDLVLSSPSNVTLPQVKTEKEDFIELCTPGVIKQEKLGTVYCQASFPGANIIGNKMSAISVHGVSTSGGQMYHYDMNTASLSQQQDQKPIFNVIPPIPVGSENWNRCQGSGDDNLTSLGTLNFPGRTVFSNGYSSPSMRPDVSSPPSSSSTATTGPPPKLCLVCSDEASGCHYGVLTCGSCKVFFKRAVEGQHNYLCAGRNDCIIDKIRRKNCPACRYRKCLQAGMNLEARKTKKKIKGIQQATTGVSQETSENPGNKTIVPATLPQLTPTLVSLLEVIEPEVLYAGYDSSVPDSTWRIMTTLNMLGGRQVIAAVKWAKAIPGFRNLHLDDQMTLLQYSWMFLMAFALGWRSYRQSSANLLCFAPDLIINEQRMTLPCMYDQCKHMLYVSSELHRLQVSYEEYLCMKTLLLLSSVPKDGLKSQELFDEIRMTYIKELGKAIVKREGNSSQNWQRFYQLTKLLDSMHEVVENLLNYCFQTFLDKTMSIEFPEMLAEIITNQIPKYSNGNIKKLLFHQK
Summary of the method: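 Agonist-mode qHTS: GRE-driven beta-lactamase in HeLa cells exposed 18 h to titrated compounds (up to 92 uM), then CCF4 ratio read after 2 h at RT; Hill-fitted EC50, efficacy relative to 0.1 uM dexamethasone.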

[2] = molecular target: Glucocorticoid receptor (Homo sapiens) (UniProt P04150); assay: qHTS assay for small molecule antagonists of glucocorticoid receptor signaling (AID 588533; active = well fitted inhibition curve with a large enough effect in the signal ratio, with a control signal flat, not every such curve was filed as active; the % refers to the signal ratio;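 also: cells stimulated with 2 nM dexamethasone as agonist; % is scaled to controls: 0 for no effect and ±100 for the full control effect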)
Summary of the method: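 Antagonist-mode qHTS: compound titrations added to GRE-bla HeLa cells, then dexamethasone 2 nM final; 18 h, 37 C. CCF4 FRET fluorescence normalized to dexamethasone and DMSO; IC50 from Hill fit.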

[3] = molecular target: Peroxisome proliferator-activated receptor gamma (Homo sapiens) (UniProt P37231); assay: qHTS assay for small molecule agonists of peroxisome proliferator-activated receptor gamma signaling (AID 588536; active = well fitted curve in the direction sought with a large enough effect in the signal ratio, with a control signal flat, not every such curve was filed as active; the % refers to the signal ratio; also: potency is read from the fitted curve at half-maximal effect;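 as to activation: 0% = DMSO basal wells and 100% = rosiglitazone at 2 µM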)
Chain of Peroxisome proliferator-activated receptor gamma (Homo sapiens) (P37231 whole entry, looked up): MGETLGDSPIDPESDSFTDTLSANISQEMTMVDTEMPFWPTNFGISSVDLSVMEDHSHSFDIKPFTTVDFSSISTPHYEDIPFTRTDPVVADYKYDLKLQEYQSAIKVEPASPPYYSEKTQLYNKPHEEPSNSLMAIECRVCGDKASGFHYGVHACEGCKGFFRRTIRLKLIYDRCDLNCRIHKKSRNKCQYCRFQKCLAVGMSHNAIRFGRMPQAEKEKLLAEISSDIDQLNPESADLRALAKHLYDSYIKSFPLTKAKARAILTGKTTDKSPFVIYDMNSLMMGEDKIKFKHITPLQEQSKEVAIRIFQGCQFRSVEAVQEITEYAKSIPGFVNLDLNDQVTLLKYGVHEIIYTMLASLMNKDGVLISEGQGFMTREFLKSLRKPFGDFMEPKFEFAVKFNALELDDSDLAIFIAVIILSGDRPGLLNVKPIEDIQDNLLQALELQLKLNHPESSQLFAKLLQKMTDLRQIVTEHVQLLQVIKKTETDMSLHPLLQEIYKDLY
Summary of the method: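 PPAR-gamma-UAS-bla HEK293 cells in medium with 1% charcoal/dextran-treated FBS were exposed to compounds for 16 h at 37 C. Beta-lactamase activity was read with CCF4 substrate (405 nm excitation, 460/530 nm emission).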

[4] = molecular target: Vitamin D3 receptor (Homo sapiens) (UniProt P11473); assay: qHTS assay for small molecule agonists of vitamin D receptor signaling (AID 588543);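 also: 0% = DMSO basal and 100% = reference agonist control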
Chain of Vitamin D3 receptor (Homo sapiens) (P11473 whole entry, looked up): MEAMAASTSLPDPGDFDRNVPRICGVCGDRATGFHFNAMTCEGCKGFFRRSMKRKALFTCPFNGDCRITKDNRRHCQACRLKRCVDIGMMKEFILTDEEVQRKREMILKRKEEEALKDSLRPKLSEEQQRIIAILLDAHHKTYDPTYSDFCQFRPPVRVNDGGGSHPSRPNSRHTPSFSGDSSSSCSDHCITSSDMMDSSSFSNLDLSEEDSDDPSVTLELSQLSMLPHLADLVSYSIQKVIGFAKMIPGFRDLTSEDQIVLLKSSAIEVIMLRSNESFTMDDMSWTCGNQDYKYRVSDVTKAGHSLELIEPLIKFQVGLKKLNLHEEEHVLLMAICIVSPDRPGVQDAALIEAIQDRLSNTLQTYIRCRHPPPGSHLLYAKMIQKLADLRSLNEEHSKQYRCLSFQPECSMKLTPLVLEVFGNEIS
Summary of the method: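 qHTS in agonist mode: compound titrations stimulate a VDR-driven β-lactamase reporter in HEK293T cells over 16 h at 37 °C. Response normalized to 50 nM 1α,25-dihydroxyvitamin D3 = 100%, DMSO = 0%; Hill fitting gives EC50 and maximal response.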

[5] = qHTS assay for small molecule agonists of retinoid X receptor alpha signaling (AID 588544); conditions: HEK293T RXRa-UAS-bla, beta-lactamase reporter, 18 h; 530 nm emission;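 as to activation: 0% = DMSO basal wells and 100% = reference agonist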
[6] = molecular target: Retinoic acid receptor RXR-alpha (Homo sapiens) (UniProt P19793); assay: as above
Chain of Retinoic acid receptor RXR-alpha (Homo sapiens) (P19793 whole entry, looked up): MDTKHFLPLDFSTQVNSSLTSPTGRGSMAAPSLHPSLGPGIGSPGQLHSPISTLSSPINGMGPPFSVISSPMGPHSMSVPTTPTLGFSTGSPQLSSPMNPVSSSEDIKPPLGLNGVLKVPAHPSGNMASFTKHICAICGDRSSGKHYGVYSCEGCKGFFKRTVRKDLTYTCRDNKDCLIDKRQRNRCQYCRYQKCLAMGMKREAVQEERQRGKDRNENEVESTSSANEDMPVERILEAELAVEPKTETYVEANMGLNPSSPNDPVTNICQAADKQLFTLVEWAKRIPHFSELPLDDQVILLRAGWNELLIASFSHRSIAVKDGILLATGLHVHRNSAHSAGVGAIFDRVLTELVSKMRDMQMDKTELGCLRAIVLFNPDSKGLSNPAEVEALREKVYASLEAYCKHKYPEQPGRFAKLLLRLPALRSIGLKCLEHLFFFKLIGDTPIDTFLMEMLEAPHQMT

[7] = molecular target: Thyroid hormone receptor beta (Homo sapiens) (UniProt P10828); assay: qHTS assay for small molecule agonists of thyroid hormone receptor beta signaling (AID 588545)
Chain of Thyroid hormone receptor beta (Homo sapiens) (P10828 whole entry, looked up): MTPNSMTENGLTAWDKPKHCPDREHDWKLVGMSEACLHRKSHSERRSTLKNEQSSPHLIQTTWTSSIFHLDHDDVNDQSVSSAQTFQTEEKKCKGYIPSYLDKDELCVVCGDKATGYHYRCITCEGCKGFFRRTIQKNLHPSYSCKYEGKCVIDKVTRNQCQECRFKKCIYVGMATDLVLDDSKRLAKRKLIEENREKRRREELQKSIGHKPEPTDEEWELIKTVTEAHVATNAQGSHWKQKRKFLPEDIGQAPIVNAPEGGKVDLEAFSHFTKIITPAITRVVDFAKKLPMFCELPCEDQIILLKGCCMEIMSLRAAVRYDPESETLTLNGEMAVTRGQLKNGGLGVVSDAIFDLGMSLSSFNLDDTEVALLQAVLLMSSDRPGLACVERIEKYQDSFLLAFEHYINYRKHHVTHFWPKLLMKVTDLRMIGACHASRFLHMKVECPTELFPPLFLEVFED
Summary of the method: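 HEK 293 TR-UAS-bla; agonist mode; 18 hrs, 37 C; CCF4, ex 405/em 460 and 530 nm; norm. T3 10 nM = 100%, DMSO = 0%; Hill fit → EC50, efficacy.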

[8] = qHTS assay for small molecule antagonists of retinoid X receptor alpha signaling (AID 588546; active = well fitted inhibition curve with a large enough effect in the signal ratio, with a control signal flat, not every such curve was filed as active; the % refers to the signal ratio;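 also: cells stimulated with 9-cis-retinoic acid as agonist; % is scaled to controls: 0 for no effect and ±100 for the full control effect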); conditions: HEK293T RXRa-UAS-bla, beta-lactamase ratio, antagonist mode; measured here: W530 green channel, cytotoxicity proxy
Summary of the method: (§1)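 Beta-lactamase reporter inhibition, read as CCF4 fluorescence ratio (ex 405, em 460/530 nm) after 2 h at RT. HEK293T UAS-bla cells, 2500/well, were stimulated with 9-cis-RA at 500 or 100 nM final alongside test compound for 18 h at 37 C.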

[9] = qHTS assay for small molecule activators of the p53 signaling pathway (AID 651743; active = well fitted activation curve with a large enough effect in the signal ratio, not every such curve was filed as active; the % refers to the signal ratio; also: series mostly up to about 92 µM; % of control where 0% means no effect); conditions: HCT-116 p53RE-bla, beta-lactamase FRET ratio, 16 h; activation: stronger effect = higher value
Summary of the method: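 Screen for p53 pathway agonists uses stably transfected p53RE-bla HCT-116 cells, 4,000 per well, treated 16 h at 37 C with compounds in DMSO.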

[10] = qHTS assay for environmental chemicals that activate the Aryl hydrocarbon Receptor (AhR) signaling pathway (AID 651777; active = well fitted curve in the direction sought with a large enough effect; an effect the other way counts as inactive or inconclusive; also: % of control where 0% means no effect; nearly all actives have a fitted effect of over 15% in size); conditions: 1A2-DRE human hepatoma cells, luciferase, 24 h; activation: stronger effect = higher value
Summary of the method: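 Stable CYP1A2 promoter/DRE-luciferase human hepatoma line treated 24 hr; One-Glo luminescence, 30 min RT.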

[11] = molecular target: Peroxisome proliferator-activated receptor alpha (Homo sapiens) (UniProt Q07869); assay: qHTS assay for small molecule agonists of the peroxisome proliferator-activated receptor alpha (PPARalpha) signaling pathway (AID 651778; active = well fitted curve in the direction sought with a large enough effect; an effect the other way counts as inactive or inconclusive; also: % of control where 0% means no effect); conditions: PathHunter PPARalpha complementation, chemiluminescence, 6 h; max response: stronger effect = higher value
Chain of Peroxisome proliferator-activated receptor alpha (Homo sapiens) (Q07869 whole entry, looked up): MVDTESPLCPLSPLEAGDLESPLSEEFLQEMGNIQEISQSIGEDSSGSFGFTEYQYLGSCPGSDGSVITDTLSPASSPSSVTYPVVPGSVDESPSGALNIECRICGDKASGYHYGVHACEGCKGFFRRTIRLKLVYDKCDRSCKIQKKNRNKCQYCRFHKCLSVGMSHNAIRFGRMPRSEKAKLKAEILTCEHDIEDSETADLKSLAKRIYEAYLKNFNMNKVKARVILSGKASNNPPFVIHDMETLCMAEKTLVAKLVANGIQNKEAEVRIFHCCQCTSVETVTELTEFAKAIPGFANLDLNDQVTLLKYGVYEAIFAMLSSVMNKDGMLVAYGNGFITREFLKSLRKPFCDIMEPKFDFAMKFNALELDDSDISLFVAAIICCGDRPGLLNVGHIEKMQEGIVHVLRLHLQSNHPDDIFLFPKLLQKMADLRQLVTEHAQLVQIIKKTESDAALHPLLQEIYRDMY
Summary of the method: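 Chemiluminescence from complemented enzyme reported PPARalpha activation in cells after 6 hr of compound treatment at 37 C. The detection reagent was incubated for 60 min at room temperature, and compounds were scored as agonists.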

[12] = qHTS assay for small molecule agonists of the antioxidant response element (ARE) signaling pathway measured by Nrf2-dependant transcriptional activity (AID 720636; active = well fitted curve in the direction sought with a large enough effect in the repeat runs; an effect the other way counts as inactive or inconclusive;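 also: HepG2 cells with an ARE-driven luciferase reporter; % of control where 0% means no effect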)
Summary of the method: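 Reporter gene assay, HepG2 ARE-luc: 16 hr compound, 37 C, 5% CO2; read-out luciferase luminescence.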

[13] = qHTS assay for small molecule agonists of the antioxidant response element (ARE) signaling pathway measured by Nrf2-dependant transcriptional activity - cell viability counter screen (AID 720653; active = well fitted curve in the direction sought with a large enough effect in the repeat runs; an effect the other way counts as inactive or inconclusive; also: % is scaled to controls: 0 for no effect and ±100 for the full control effect); conditions: ARE-bla HepG2 viability, CellTiter-Glo ATP luminescence, 16 h; max response: stronger effect = lower value
Summary of the method: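 Cytotoxicity counter screen: intracellular ATP quantified by CellTiter-Glo luminescence in the same ARE-bla HepG2 plates, after 16 h compound exposure and a 2 h beta-lactamase substrate step.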

[14] = qHTS assay for cell viability of the p53RE-bla HCT-116 cell line (AID 743292; active = well fitted curve in the direction sought with a large enough effect; an effect the other way counts as inactive or inconclusive; also: % is scaled to controls: 0 for no effect and ±100 for the full control effect; nearly all actives have a fitted effect of over 55% in size)
Summary of the method: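 Readout: CellTiter-Glo luminescence after 30 min RT. Treatment: compounds in DMSO, 16 h, 37 C. Cells: CellSensor p53RE-bla HCT-116, 4,000/well, preincubated 5 h.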

[15] = molecular target: Nuclear receptor subfamily 1 group I member 2 (Rattus norvegicus) (UniProt Q9R1A7); assay: qHTS assay for small molecule activators of the rat pregnane X receptor (rPXR) signaling pathway (AID 651751; call rule not given here; also: 0% is about no effect); conditions: rPXR reporter cells, luciferase (One-Glo), 24 h
Chain of Nuclear receptor subfamily 1 group I member 2 (Rattus norvegicus) (Q9R1A7 whole entry, looked up): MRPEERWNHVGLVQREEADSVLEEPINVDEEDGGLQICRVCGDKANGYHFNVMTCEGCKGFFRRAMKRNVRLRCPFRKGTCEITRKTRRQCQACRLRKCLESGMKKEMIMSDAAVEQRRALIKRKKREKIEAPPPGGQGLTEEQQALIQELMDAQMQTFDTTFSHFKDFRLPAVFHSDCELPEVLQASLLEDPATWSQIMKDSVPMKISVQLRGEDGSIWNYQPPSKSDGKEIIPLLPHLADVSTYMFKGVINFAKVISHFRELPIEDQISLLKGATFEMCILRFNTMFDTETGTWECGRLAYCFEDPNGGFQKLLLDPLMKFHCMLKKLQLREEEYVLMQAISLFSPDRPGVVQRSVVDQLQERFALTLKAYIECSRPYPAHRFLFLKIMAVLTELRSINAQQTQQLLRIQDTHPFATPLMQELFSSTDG

[16] = molecular target: Estrogen receptor (Homo sapiens) (UniProt P03372); assay: qHTS assay for small molecule agonists of estrogen receptor alpha signaling (AID 588514);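 also: 0% = vehicle only and 100% = reference agonist; nearly all actives have a fitted effect of over 70% in size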
Chain of Estrogen receptor (Homo sapiens) (P03372 whole entry, looked up): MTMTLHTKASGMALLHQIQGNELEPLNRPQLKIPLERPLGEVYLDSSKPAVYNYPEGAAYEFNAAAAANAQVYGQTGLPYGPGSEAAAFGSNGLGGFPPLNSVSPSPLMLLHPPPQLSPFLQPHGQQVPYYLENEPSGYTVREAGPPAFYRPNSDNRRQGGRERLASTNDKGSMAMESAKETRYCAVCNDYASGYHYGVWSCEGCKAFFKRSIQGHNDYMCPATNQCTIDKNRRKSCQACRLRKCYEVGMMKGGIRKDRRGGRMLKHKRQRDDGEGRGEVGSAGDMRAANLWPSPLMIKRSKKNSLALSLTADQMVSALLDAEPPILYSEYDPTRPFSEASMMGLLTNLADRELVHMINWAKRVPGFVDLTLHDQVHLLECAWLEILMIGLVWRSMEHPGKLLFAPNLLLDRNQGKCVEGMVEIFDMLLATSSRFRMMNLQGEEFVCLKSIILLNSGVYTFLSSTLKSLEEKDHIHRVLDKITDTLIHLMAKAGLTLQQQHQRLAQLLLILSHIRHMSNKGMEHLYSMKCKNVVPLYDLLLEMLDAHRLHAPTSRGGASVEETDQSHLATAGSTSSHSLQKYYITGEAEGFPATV
Summary of the method: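 Reporter-gene assay. […] controls beta-lactamase in HEK 293 GripTite cells; after 18 hrs with compound, CCF4 substrate is added for 2 hrs and fluorescence is read.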

[17] = qHTS assay for cell viability of HEK293 cells (AID 743288; active = well fitted curve in the direction sought with a large enough effect; an effect the other way counts as inactive or inconclusive; also: % is scaled to controls: 0 for no effect and ±100 for the full control effect; nearly all actives have a fitted effect of over 50% in size); conditions: ATP luminescence (CellTiter-Glo), 18 h; max response: stronger effect = lower value
Summary of the method: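 The Tox21 protocol used parental HEK293 cells treated for 18 h at 37 C with compounds delivered by pintool; ATP-coupled luminescence after 30 min at room temperature gave viability.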

[18] = molecular target: Peroxisome proliferator-activated receptor delta (Homo sapiens) (UniProt Q03181); assay: qHTS assay for small molecule agonists of peroxisome proliferator-activated receptor delta signaling (AID 588534);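 also: 0% = DMSO basal wells and 100% = positive control agonist at 10 µM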
Chain of Peroxisome proliferator-activated receptor delta (Homo sapiens) (Q03181 whole entry, looked up): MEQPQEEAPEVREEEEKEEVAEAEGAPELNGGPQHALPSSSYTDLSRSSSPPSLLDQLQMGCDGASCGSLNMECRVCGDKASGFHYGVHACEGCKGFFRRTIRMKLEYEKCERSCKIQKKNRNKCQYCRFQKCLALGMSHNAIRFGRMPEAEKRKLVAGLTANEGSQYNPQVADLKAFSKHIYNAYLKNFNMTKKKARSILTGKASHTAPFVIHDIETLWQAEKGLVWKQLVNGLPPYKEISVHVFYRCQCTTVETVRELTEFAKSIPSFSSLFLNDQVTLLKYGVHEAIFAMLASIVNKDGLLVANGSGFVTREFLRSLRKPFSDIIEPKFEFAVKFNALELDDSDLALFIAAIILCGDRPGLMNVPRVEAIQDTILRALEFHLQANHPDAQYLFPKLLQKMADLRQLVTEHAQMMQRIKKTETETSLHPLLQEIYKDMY
Summary of the method: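 Reporter cells were plated and held 5 hrs at 37 C before compounds were added. After 18 hrs at 37 C, CCF4 dye was loaded for 2 hrs at RT and fluorescence measured.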

[19] = molecular target: Retinoic acid receptor RXR-alpha (Homo sapiens) (UniProt P19793); assay: qHTS assay for small molecule antagonists of retinoid X receptor alpha signaling (AID 588546); conditions: HEK293T RXRa-UAS-bla, beta-lactamase ratio, antagonist mode;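 also: cells stimulated with 9-cis-retinoic acid as agonist; % is scaled to controls: 0 for no effect and ±100 for the full control effect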
Summary of the method: as §1

[20] = molecular target: Thyroid hormone receptor beta (Homo sapiens) (UniProt P10828); assay: qHTS assay for small molecule antagonists of thyroid hormone receptor beta signaling (AID 588547; active = well fitted inhibition curve with a large enough effect in the signal ratio, with a control signal flat, not every such curve was filed as active; the % refers to the signal ratio); conditions: TR-UAS-bla HEK293, beta-lactamase ratio, antagonist mode, 18 h
Summary of the method: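 Inhibition of T3-driven (0.4nM final) beta-lactamase reporter activity was measured over 0.59 nM to 92 uM compound after 18 h at 37 C. The cells were GripTite HEK293 TR-UAS-bla in charcoal/dextran-stripped serum, with CCF4 ratio read-out and IC50 from Hill fits.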

Row | Compound | activation [1] | Potency [2] | Potency [3] | outcome [4] | max response [5] | Potency [6] | Potency [7] | max response [8] | activation [9] | activation [10] | max response [11] | Potency [12] | max response [13] | Potency [14] | max response [15] | Potency [16] | max response [17] | outcome [18] | max response [19] | activity change % (negative = inhibition) [20]
1 | COc1nc(C)nc(NC(=O)NS(=O)(=O)c2ccccc2Cl)n1 | -6.7% (inactive) | inactive | inactive | inactive | -7.69% | inactive | inactive | -9.33% | -1.02% (inactive) | 1.34% (inactive) | -1.56% (inactive) | inactive | -0.816% (inactive) | inactive | -1.17% (inactive) | – | – | – | – | –
2 | COc1ccc(-c2ccccc2)cc1NNC(=O)OC(C)C | -5.42% (inactive) | inactive | – | inactive | – | – | – | – | -1.18% (inactive) | – | -0.526% (inactive) | inactive | -7.29% (inactive) | – | -11.3% (inactive) | inactive | -21.9% (inactive) | – | – | –
3 | Cc1c(F)c(F)c(COC(=O)C2C(/C=C(\Cl)C(F)(F)F)C2(C)C)c(F)c1F (centres undefined) | 9.43% (inactive) | – | inactive | inactive | -0.493% | inactive | inactive | -8.23% | -3.48% (inactive) | 0.802% (inactive) | -0.765% (inactive) | inactive | -20.4% (inactive) | inactive | -1.61% (inactive) | – | -6.4% (inactive) | inactive | 12% (inactive) | 16.3% (inactive)
4 | CNC(=O)O/N=C(\SC)C(=O)N(C)C | – | – | inactive | inactive | -12.6% | inactive | inactive | -5.53% | 2.97% (inactive) | -0.668% (inactive) | 0.554% (inactive) | inactive | -17.7% (inactive) | inactive | -0.972% (inactive) | – | – | inactive | -20.9% (inactive) | 0.203% (inactive)
5 | CCSC(C)CC1CC(=O)C(/C(CC)=N/OC/C=C/Cl)=C(O)C1 (centres undefined) | -3.59% (inactive) | – | inactive | inactive | – | – | inactive | -6.58% | -5.66% (inactive) | -2.18% (inactive) | 0.0996% (inactive) | inactive | -19.5% (inactive) | inactive | – | – | -16.3% (inactive) | – | – | -26.3% (inactive)
6 | CC(C)CCCCCCOC(=O)c1ccccc1C(=O)OCCCCCCC(C)C | 9.1% (inactive) | inactive | – | inactive | -16.4% | inactive | – | -8.76% | 0.433% (inactive) | 1.61% (inactive) | -1.61% (inactive) | – | 0.428% (inactive) | – | 5.38% (inactive) | inactive | -8.54% (inactive) | inactive | – | -2.48% (inactive)
7 | O=C(Nc1ccccc1)Nc1ccnc(Cl)c1 | -0.972% (inactive) | – | inactive | inactive | – | – | inactive | – | – | 11% (inactive) | -0.317% (inactive) | – | -3.22% (inactive) | inactive | 9.67% (inactive) | inactive | -3.84% (inactive) | inactive | – | 16% (inactive)
8 | Cc1ccccc1C(=O)Nc1cccc(OC(C)C)c1 | 2.19% (inactive) | inactive | – | – | -12.9% | inactive | inactive | -1.03% | -3.37% (inactive) | – | -0.819% (inactive) | – | -14.9% (inactive) | inactive | – | – | -16% (inactive) | inactive | – | 5.62% (inactive)
9 | C/C(=N\NC(=O)Nc1cc(F)cc(F)c1)c1ncccc1C(=O)O | 10.9% (inactive) and -10.6% (inactive) | inactive | inactive | inactive | 4% and -10.7% | inactive | inactive | -5.57% and -1.16% | -1.04% (inactive) and 1.35% (inactive) | 0.312% (inactive) and 2.08% (inactive) | 0.136% (inactive) and -0.453% (inactive) | – | -4.25% (inactive) and -0.19% (inactive) | – | -0.995% (inactive) and 1.1% (inactive) | – | -5.69% (inactive) and -3.6% (inactive) | – | -18.2% (inactive) and 0.0153% (inactive) | -6.39% (inactive)
10 | COP(=O)(OC)Oc1ccc([N+](=O)[O-])cc1 | – | – | – | inactive | – | – | inactive | – | – | 0.442% (inactive) | -5.35% (inactive) | inactive | -1.73% (inactive) | inactive | -1.53% (inactive) | – | -12.8% (inactive) | – | – | –
11 | COP(=O)(OC)OC(Br)C(Cl)(Cl)Br (centres undefined) | -8% (inactive) | – | 22.4 µM (active) | inactive | – | – | inactive | – | – | – | -1.63% (inactive) | – | -24% (inactive) | inactive | – | inactive | – | inactive | – | -62.2% (inactive)
12 | O=C1c2ccccc2C(=O)C1C(=O)C(c1ccccc1)c1ccc(Cl)cc1 (centres undefined) | -5.26% (inactive) | – | inactive | inactive | -4.27% | inactive | inactive | -2.15% | – | 3.58% (inactive) | -1.87% (inactive) | – | -33.5% (inactive) | inactive | 10.4% (inactive) | inactive | -28.8% (inactive) | inactive | – | 15% (inactive)
